Results as given in PubChem BioAssay (EPA / NIEHS).
Active and inactive are the calls of the source. Rule for the calls: active = hit-call score of the fitted dose curve at least 0.9, where 1 is the maximum; inactive = score below 0.9.

What was measured:
[1] = ATG_E_Box_CIS: Attagene CIS-FACTORIAL HepG2 Assay for human Enhancer Box (E-box) (AID 2282936); details: HepG2 E-box cis-reporter transcription, actives raise or lower the signal
Procedure, shortened: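 First, HepG2 cells receive multiple cis-regulated reporter constructs by transient transfection. Next, chemicals are applied for 24 h. Finally, reporter mRNA is quantified via RT-PCR and capillary electrophoresis, with DMSO as baseline.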

[2] = ATG_M_61_CIS: Attagene CIS-FACTORIAL HepG2 Assay for M61 Transcription Factor (Internal Marker) (AID 2282937); details: HepG2 Attagene CIS-FACTORIAL M61 internal marker reporter; actives raise or lower the signal
Procedure, shortened: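 This endpoint serves as an internal background control within a multiplexed HepG2 cis-reporter panel. Cells are exposed for 24 h; reporter mRNA is amplified, fluorescently labelled and sized by capillary electrophoresis, with DMSO as negative control.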

[3] = ATG_EGR_CIS: Attagene CIS-FACTORIAL HepG2 Assay for human Early Growth Response 1 (EGR1) (AID 2282938); details: HepG2 Attagene CIS-FACTORIAL EGR reporter mRNA; actives raise or lower the signal
Procedure, shortened: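 HepG2, transient MRTU transfection (cis promoters), 24 h compound. RNA → RT (oligo-dT) → PCR → 6-FAM labelling → HpaI cut → CE fluorescence. Bidirectional fit, DMSO baseline.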

[4] = ATG_M_19_CIS: Attagene CIS-FACTORIAL HepG2 Assay for M19 Transcription Factor (Internal Marker) (AID 2282939); details: HepG2 Attagene CIS-FACTORIAL M19 internal marker reporter; actives raise or lower the signal
Procedure, shortened: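 Readout: fluorescent reporter-transcript fragments by capillary electrophoresis after RT-PCR. Human HepG2 liver cells carried transfected MRTU constructs reporting endogenous transcription-factor activity; exposure 24 h. Gain or loss of signal fitted relative to DMSO.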

[5] = ATG_ERE_CIS: Attagene CIS-FACTORIAL HepG2 Assay for Estrogen Response Element (ERE) (AID 2282940); details: HepG2 ERE cis-reporter, Attagene RNA transcript; actives raise or lower the signal
Procedure, shortened: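 Readout: reporter mRNA induction by RT-PCR, FAM-labelled primer extension, HpaI digestion and capillary electrophoresis, 24 h after dosing transfected HepG2 cells. Endogenous transcription factors act on cis-element-regulated reporters. Gain or loss fitted against DMSO.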

[6] = ATG_Ets_CIS: Attagene CIS-FACTORIAL HepG2 Assay for human Erythroblast Transformation Specific (ETS) (AID 2282941); details: HepG2 ETS cis-reporter transcription, actives raise or lower the signal
Procedure, shortened: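 Steps: transfect HepG2 with multiple reporter units; treat compound 24 h; isolate RNA, DNase-treat, reverse-transcribe; PCR-amplify, label with 6-FAM, digest with HpaI; separate by capillary electrophoresis. Activity fitted both directions versus DMSO.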

[7] = biological target: Hepatocyte nuclear factor 3-beta (Homo sapiens) (UniProt Q9Y261); assay: ATG_FoxA2_CIS: Attagene CIS-FACTORIAL HepG2 Assay for human Forkhead box A2 (FOXA2) (AID 2282942); details: HepG2 cis-reporter transcription factor activity, 24 h; actives raise or lower the signal
Procedure, shortened: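 Cells: HepG2, transient multiplex reporter transfection. Exposure 24 h. Detection: reporter-specific RT-PCR, fluorescent labelling, restriction digest, capillary electrophoresis. Analysis: bidirectional curve fit, DMSO as negative control.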

[8] = ATG_FoxO_CIS: Attagene CIS-FACTORIAL HepG2 Assay for human Forkhead box O (FoxO) (AID 2282943); details: HepG2 Attagene cis-reporter, FoxO element, mRNA; actives raise or lower the signal
Procedure, shortened: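 Read-out: fluorescence of 6-FAM-labelled reporter cDNA fragments resolved by capillary electrophoresis. Transiently transfected HepG2 cells were dosed for 24 h; activity fitted in both directions relative to DMSO controls.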

[9] = ATG_GATA_CIS: Attagene CIS-FACTORIAL HepG2 Assay for human GATA Binding Protein (AID 2282944); details: HepG2 GATA cis-element reporter, Attagene multiplex mRNA; actives raise or lower the signal
Procedure, shortened: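 Read-out: fluorescent reporter mRNA fragments resolved by capillary electrophoresis after RT-PCR. Human liver HepG2 cells carried transiently transfected cis-regulated reporter constructs; chemicals incubated 24 h; gain or loss of signal fitted relative to DMSO.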

[10] = ATG_GLI_CIS: Attagene CIS-FACTORIAL HepG2 Assay for human Zinc Finger Protein GLI1 (AID 2282945); details: HepG2, Attagene cis-factorial reporter mRNA, GLI element; actives raise or lower the signal
Procedure, shortened: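 Transiently transfected HepG2 cells report endogenous transcription factor activity via cis-element-driven reporter units. After 24 h compound exposure, reporter mRNA was measured by RT-PCR with capillary electrophoresis; bidirectional fitting against DMSO baseline.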

Measured: AC50

Chain of Hepatocyte nuclear factor 3-beta (Homo sapiens) (Q9Y261 whole entry, looked up): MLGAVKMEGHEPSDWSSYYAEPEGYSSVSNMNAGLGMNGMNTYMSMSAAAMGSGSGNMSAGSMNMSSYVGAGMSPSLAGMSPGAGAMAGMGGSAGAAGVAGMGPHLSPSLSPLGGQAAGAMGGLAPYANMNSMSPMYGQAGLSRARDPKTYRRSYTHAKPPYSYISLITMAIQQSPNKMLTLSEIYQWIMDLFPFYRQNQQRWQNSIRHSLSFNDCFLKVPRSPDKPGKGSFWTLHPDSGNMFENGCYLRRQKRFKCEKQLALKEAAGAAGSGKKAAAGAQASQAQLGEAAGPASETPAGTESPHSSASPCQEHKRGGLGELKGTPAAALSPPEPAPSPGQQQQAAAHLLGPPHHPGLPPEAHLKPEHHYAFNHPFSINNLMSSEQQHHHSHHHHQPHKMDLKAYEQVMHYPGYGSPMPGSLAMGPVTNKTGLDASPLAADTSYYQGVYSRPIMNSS

c1cc(N(CC2CO2)CC2CO2)ccc1OCC1CO1 (stereo not given)
active: [3] 38.7 µM | [10] 140 µM
inactive: all other assays above

O=c1[nH]nc(-c2ccc([N+](=O)[O-])o2)o1
inactive: all assays above

Nc1ccc(N=Nc2ccccc2)c(N)n1
active: [1] 70.9 µM | [3] 70.5 µM
inactive: all other assays above

CC(=O)OCc1ccco1
inactive: all assays above

CCCc1ccc(OC)cc1
inactive: all assays above

COc1ccc(-c2coc3cc(O)ccc3c2=O)cc1
active: [5] 2.23 µM
inactive: all other assays above

Cc1ccccc1C
inactive: all assays above

NC(CO)(CO)CO
inactive: all assays above

CCCCCCCCCCC=CC#N
inactive: all assays above

Oc1ccc(Cl)cc1Cc1cc(Cl)ccc1O
active: [3] 8.39 µM | [5] 3.04 µM | [6] 6.68 µM
inactive: all other assays above

CC(C)=CCC[C@H](C)CCO
inactive: all assays above

Nc1ccc2cc3ccccc3cc2c1
active: [5] 8.48 µM
inactive: all other assays above

CCCCCCCCO[C@@H]1O[C@H](CO)[C@@H](O)[C@H](O)[C@H]1O
inactive: all assays above

CCCCCCCOC(=O)CCC
inactive: all assays above

CCc1ccc2c(c1)C(=O)c1ccccc1C2=O
inactive: all assays above

Clc1nc2ccccc2s1
inactive: all assays above

O=c1[nH]c(=O)c2[nH]c(=O)[nH]c2[nH]1
inactive: all assays above

CCCCCCC(O)CO (stereo not given)
inactive: all assays above

O=C1c2cccc(O)c2C(=O)c2c(O)cc(CO)cc21
active: [1] 2.41 µM | [5] 4.22 µM
inactive: all other assays above

O=C1CC2CC1C1CCCC21 (stereo not given)
active: [5] 19.8 µM
inactive: all other assays above

NC(=O)N=NC(N)=O
inactive: all assays above

CC(=O)Oc1ccc(C)cc1
inactive: all assays above

COC(=O)c1c(C)cc(O)c(C)c1O
inactive: all assays above

c1ccc(CNCc2ccccc2)cc1
inactive: all assays above
